An excerpt weighted towards active compounds, which were near 2.4% of everything screened.
FEN1 inhibitor: human FEN1 inhibition; P39748; Recombinant FEN1 flap cleavage, fluorescence, 15 min; Potency, µM (highest dose often 114 µM), inactives show at the highest dose activity change, negative = inhibition, actives largely listed as inhibitors; actives 0.35% (n = 390,000); AID 588795; also: potency is read from the fitted curve at half-maximal effect; % is scaled to controls: 0 for no effect and ±100 for the full control effect; nearly all actives have a fitted effect of over 65% in size
Target sequence (P39748 whole entry, looked up): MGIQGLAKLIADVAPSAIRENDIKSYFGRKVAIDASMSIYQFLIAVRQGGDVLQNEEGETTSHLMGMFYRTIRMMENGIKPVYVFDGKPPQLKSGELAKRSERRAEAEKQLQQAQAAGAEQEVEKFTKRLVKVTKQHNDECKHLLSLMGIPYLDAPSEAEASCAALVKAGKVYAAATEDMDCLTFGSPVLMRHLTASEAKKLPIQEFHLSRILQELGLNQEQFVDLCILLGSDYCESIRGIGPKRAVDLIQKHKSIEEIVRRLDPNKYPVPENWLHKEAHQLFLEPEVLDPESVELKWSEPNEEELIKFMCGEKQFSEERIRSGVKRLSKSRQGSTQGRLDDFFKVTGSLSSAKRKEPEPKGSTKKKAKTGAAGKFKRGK
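FEN1 at 10 nM preincubated with compounds 15 min at room temperature, then flap DNA substrate added at 50 nM final. Signal read at 0 and 15 min; concentration-response fitted with four-parameter Hill equation.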
Pol iota inh: DNA polymerase iota (human) inhibition; Potency, µM (series often up to 115 µM), for the others: top-dose activity, negative = inhibition, hits mostly inhibitors; AID 588590; actives 1% (n = 390,000); Pol iota fluorescent replication assay, 10 min; Q9UNA4; also: potency is read from the fitted curve at half-maximal effect
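Pol iota at 10 nM preincubated 15 min with compounds at room temperature; reaction started with fluorescent substrate, 50 nM final. Fluorescence read kinetically at 0 and 10 min; buffer-only wells as negative control.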
Pol beta inh: DNA polymerase beta (human) inhibition; Pol beta primer extension/strand displacement, fluorescence kinetic; Potency, µM (titrated, usually from 114 µM), for inactives: top-dose activity change, negative = inhibition, hits mostly inhibitors; actives 1.3% (n = 340,000); P06746; AID 485314; also: potency is read from the fitted curve at half-maximal effect; % is scaled to controls: 0 for no effect and ±100 for the full control effect
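Preincubation: enzyme (10 nM) with compound, 15 min, RT. Reaction: substrate added to 50 nM final. Reads: 0 and 10 min. Analysis: normalized, Hill fit.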
Pol eta inh-1: blocks human DNA polymerase eta activity; actives 1.2% (n = 390,000); Potency, µM (doses to about 114 µM), inactives show at the top dose activity change, negative = inhibition, most hits filed as inhibitors; AID 588591; Q9Y253; recombinant Pol eta, fluorescent DNA replication assay; also: potency is read from the fitted curve at half-maximal effect; % is scaled to controls: 0 for no effect and ±100 for the full control effect
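Fluorescent replication assay: 50 nM final substrate added after a 15 min room-temperature compound preincubation with 10 nM enzyme. Signal taken at 0 min and again at 10 min.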
WRN helicase inh: WRN helicase (human) inhibition; actives 0.46% (n = 360,000); WRN helicase unwinding, fluorescent forked duplex, kinetic; Potency, µM (series often up to 114 µM), for the others: top-dose activity change, negative = inhibition, actives largely listed as inhibitors; Q14191; also: potency is read from the fitted curve at half-maximal effect; % is scaled to controls: 0 for no effect and ±100 for the full control effect; nearly all actives have a fitted effect of over 55% in size
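Primary qHTS, 1536-well format. 20 nM WRN + compound, 15 min RT; start with 100 nM forked fluorophore/quencher duplex, 2 mM ATP (final); kinetic read ex 525/em 598 nm.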
Pol kappa inh-1: blocks human DNA polymerase kappa activity; Q9UBT6; purified Pol kappa, fluorescent DNA synthesis assay, 10 min; Potency, µM (highest dose often 107 µM), for inactives: at the highest dose activity, negative = inhibition, most hits filed as inhibitors; actives 0.53% (n = 400,000); also: potency is read from the fitted curve at half-maximal effect; % is scaled to controls: 0 for no effect and ±100 for the full control effect
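Kinetic fluorescence screen: compound preincubated 15 min RT with 10 nM enzyme; 50 nM substrate (final) initiates; reads at 0/10 min.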
GALK inh confirm: confirmation of human galactokinase (GALK) inhibitors | shares compounds with Pol eta inh-1 | actives 70% (n = 150) | purified GALK, Kinase-Glo ATP depletion luminescence | Potency, µM (top dose mostly 115 µM), for the others: at the top dose activity, negative = inhibition, hits mostly inhibitors | AID 2015
Target sequence (P51570 whole entry, looked up): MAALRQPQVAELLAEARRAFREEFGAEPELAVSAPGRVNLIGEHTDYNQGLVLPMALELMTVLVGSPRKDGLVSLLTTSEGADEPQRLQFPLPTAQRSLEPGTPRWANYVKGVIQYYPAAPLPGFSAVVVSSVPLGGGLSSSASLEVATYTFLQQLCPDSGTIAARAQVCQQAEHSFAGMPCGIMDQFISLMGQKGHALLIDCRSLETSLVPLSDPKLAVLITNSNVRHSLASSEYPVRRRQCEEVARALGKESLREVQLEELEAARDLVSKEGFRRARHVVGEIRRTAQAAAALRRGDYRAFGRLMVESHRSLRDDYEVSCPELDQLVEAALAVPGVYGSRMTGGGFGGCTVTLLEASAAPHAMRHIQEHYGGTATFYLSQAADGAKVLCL
GALK redox cs: counter-screen for GALK inhibitors: redox cycling H2O2 generation. AID 2035. Potency, µM (series often up to 115 µM), for inactives: top-dose activity change, negative = H2O2 signal, hits mostly inhibitors. Phenol red-HRP H2O2 redox cycling, absorbance 600 nm. actives 40% (n = 150). shares compounds with Pol eta inh-1
HEK293 viability: reduces HEK-293 cell viability in GALK counter-screen. shares compounds with Pol eta inh-1. HEK-293 viability, ATP luminescence (CellTiter-Glo), 24/48 h. Potency, µM (highest dose often 46.1 µM), without a hit: at the highest dose activity change, negative = cytotoxicity, hits mostly inhibitors. actives 10% (n = 170). AID 2547; also: potency is read from the fitted curve at half-maximal effect; % is scaled to controls: 0 for no effect and ±100 for the full control effect
Pol kappa inh-2: confirmation of human DNA polymerase kappa inhibitors; Potency, µM, actives largely listed as inhibitors; purified Pol-kappa, fluorescent strand-displacement substrate; AID 720501; actives 76% (n = 920); shares compounds with Pol eta inh-1; also: potency is read from the fitted curve at half-maximal effect
Pol eta inh-2: confirmation of human DNA polymerase eta inhibitors. Pol eta primer extension, TAMRA/BHQ fluorescence, 10 min. actives 64% (n = 2,600). shares compounds with Pol eta inh-1. Potency, µM, actives largely listed as inhibitors; also: potency is read from the fitted curve at half-maximal effect
Active calls of the source: *; ? = inconclusive; / = not tested or not shown; [ ] = dose if it differs, or a comment. Calls follow the shape of the dose curve; as a rule, active = well fitted curve in the direction sought with a large enough effect; inconclusive = small, poorly fitted or top-dose-only effect, or another doubt; inactive = no such curve, though single readings can be large; an effect the other way counts as inactive or inconclusive.

SMILES | FEN1 inhibitor | Pol iota inh | Pol beta inh | Pol eta inh-1 | WRN helicase inh | Pol kappa inh-1 | Pol eta inh-2 | others
Cc1ccnc(NC(=O)COC(=O)c2ccc(F)cc2F)n1 | 16% | ? | 1% | 45µM* | -21% | -44% | ?
CC(=O)c1ccc(NC(=O)Nc2ccc3snnc3c2)cc1 | ? | 89µM* | ? | ? | / | -24% | / | Pol kappa inh-2=?
COC1CC2CCC(C)[C@](O)(O2)C(=O)C(=O)N2CCCCC2C(=O)OC(C(C)CC2CCC(O)C(OC)C2)CC(=O)C(C)/C=C(/C)C(O)C(OC)C(=O)C(C)CC(C)C=CC=C/C=C\1C (stereo partly drawn) | / | / | / | / | / | -6%[19.4 µM] | /
COc1ccc2occ(CC(=O)Nc3ccc(S(=O)(=O)Nc4nc(C)cc(C)n4)cc3)c2c1 | ? | 79µM* | 28µM* | 25µM* | / | ? | ? | Pol kappa inh-2=42*
COc1ccc(N2CCN(C(=O)c3nn(-c4ccc(C)cc4)c(=O)n(C)c3=O)CC2)cc1 | -11% | ? | 14% | -4% | / | -5%[60.1 µM] | /
O=C(C[n+]1cccc(Br)c1)c1ccc(I)cc1 | -1% | 27% | / | / | / | 5% | /
CN(C)/C=N/c1c(C#N)cnn1-c1ccc(F)c(Cl)c1 | / | / | / | / | / | 6%[60.1 µM] | /
CCOc1ccc(NS(=O)(=O)c2ccc3[nH]cc(C(=O)NCc4ccco4)c(=O)c3c2)cc1 | -5% | ? | 22µM* | 79µM* | / | -19% | / | Pol kappa inh-2=?
Cc1cc(C)c(Cn2c(=O)n(CCCCCC(=O)NCc3ccc4c(c3)OCO4)c(=O)c3sccc32)c(C)c1 | 23% | 16% | -6% | 0% | / | -3% | /
NS(=O)(=O)c1ccc(NC(=S)NNC(=O)c2ccc(Br)o2)cc1 | 5% | 19% | 96% | -15% | 2% | -3% | / | GALK inh confirm=?;GALK redox cs=-2%;HEK293 viability=19%
Cc1cc(OCCCSc2nc(-c3ccc(C(C)(C)C)cc3)nc3cc(=O)[nH]n23)ccc1Cl | ? | ? | 40µM* | 79µM* | / | ? | ?
COc1cccc(C(=O)NN2CC(O)=C(c3nc(C)cs3)C2=N)c1 | 21% | 10% | 0% | ? | -6% | -2% | /
COc1ccc(NC(=O)CSc2sc3c(O)cc(=O)[nH]c3c2C#N)c(OC)c1 | 32µM* | 2.5µM* | 1.6µM* | 22µM* | ? | ? | ? | Pol kappa inh-2=?
FC(F)OC(Cl)C(F)(F)F (stereo not drawn) | / | / | / | / | / | -7%[19.4 µM] | /
O=C1CC(c2ccccc2)CC2=C1C1(CCCC1)N=C(Nc1nc3ccccc3o1)N2 (stereo not drawn) | / | / | / | / | / | / | / | HEK293 viability=-3%
CCCC(=O)N(C)c1ccc(/C=C2\C=Cc3ccccc32)cc1 | -8% | 0% | / | / | / | -6% | /
CC[C@@H](C)CN1C(=O)N[C@@H](CCc2ccccc2)C(C(C)=O)=C1C | 3% | 21% | 0% | -10% | 0% | -21% | /
Cc1cc(C)nc(N/C=C(\C#N)C(=O)c2cccc(CSc3ccccc3)c2)n1 | 0% | ? | / | / | / | ? | /
Cc1ccc(F)c(NC(=O)/C(C#N)=C(\O)c2ccc(C(C)(C)C)cc2)c1 | ? | ? | 89µM* | 79µM* | -2%[11.6 µM] | -7% | / | GALK inh confirm=33µM*;GALK redox cs=-20%;HEK293 viability=4%
COC(=O)c1oc2ccccc2c1NC(=O)/C=C/C(=O)O | -13% | 30% | -30% | -6% | 3% | 2% | / | GALK inh confirm=0%;GALK redox cs=8%;HEK293 viability=14%
Cc1ccc(-c2nc(N3CCN(S(=O)(=O)c4ccc(F)cc4)CC3)c3ccc(Cl)cc3n2)cc1 | -2% | -2% | / | / | / | 14% | /
O=C(O)c1cccc(NC(=O)c2ccc3c(c2)C(=O)N(Cc2ccco2)C3=O)c1 | -8% | 50µM* | ? | 18µM* | -19%[11.6 µM] | ? | 43* | Pol kappa inh-2=67*
CCn1c(SCC(=O)c2ccc(O)c(O)c2)nnc1-c1ccc(C)cc1 | -5% | -51% | -46% | 10µM* | 13µM* | 28µM* | 60* | Pol kappa inh-2=?
O=C(O)c1cc([N+](=O)[O-])ccc1N1CCCCC1 | 9% | -2% | 0% | -13% | 0% | -13% | /
O=C(Nc1ccc(S(=O)(=O)Nc2ncccn2)cc1)C1=NN(c2ccccc2)C(=O)CC1 | -18% | ? | 0% | 35µM* | -9%[11.6 µM] | -75% | 67*
O=C(O)c1cccc(-n2cccc2/C=C\[N+](=O)[O-])c1 | ? | ? | ? | 20µM* | ? | 50µM* | 60*
Cc1ccsc1CCN1C(=O)N(c2ccc(F)cc2)C(=O)C1CC(=O)Nc1ccccc1 (stereo not drawn) | -8% | 30% | 1% | ? | / | -9% | /
COC(=O)CCC(=O)OC1(C)C(=O)C2=CN(c3ccccc3)C(c3ccc(OC)cc3)=CC2=C(Br)C1=O (stereo not drawn) | -21% | ? | / | -17% | -4% | -21% | /
NS(=O)(=O)c1ccc(N/N=C/c2ccc(C(=O)O)cc2)c([N+](=O)[O-])c1 | 1% | -7% | 20% | -19% | -14% | -14% | /
S=c1[nH]nc(-c2n[nH]c3c2CCC3)n1/N=C/C=C/c1ccco1 | -26% | ? | 40µM* | 25µM* | ? | 79µM* | 30*
